Data reported in PubChem BioAssay (NCATS).
Results filed as inconclusive are left out. Values without a mark were called inactive. The source made the active and inactive calls. Calls follow the shape of the full dose curve. Numbered stars: 1 amine (or outer) side, 2 acyl side, 3 side chain; on linkers, the order of the positions; unused ones are H or OH. Bridge positions count the residues as written; N and C are the ends. Square brackets hold non-standard residues; d marks the D form. Peptide text beside a SMILES is read from it. * marks the point of attachment. ξ: configuration not given here. pTerphenylCO(4''-OnC5H11) = CCCCCOc1ccc(-c2ccc(-c3ccc(C(=O)*)cc3)cc2)cc1; ξOrn(4,5-diOH) = O=C(C(CC(O)C(O)N[*:3])N[*:1])[*:2]; ξhTyr(βξ-OH,γξ-OH) = NC(C(=O)O)C(O)C(O)c1ccc(O)cc1; ξPro(3ξ-OH,4ξ-Me) = CC1CNC(C(=O)O)C1O; Hyp = O=C(O)[CH]1C[CH](O)CN1

Assay: Primary qHTS for inhibitors of SARS-S pseudo-typed particle cell entry (AID 1479145); also: nearly all actives have a fitted effect of over 45% in size
Details: SARS-S pseudotyped particle cell entry, luciferase reporter; series mostly up to 57.1 µM; activity change, negative = inhibition: at the top concentration
% is scaled to controls: 0 for no effect and ±100 for the full control effect; potency is read from the fitted curve at half-maximal effect.

| SMILES | outcome | activity change, negative = inhibition | Potency |
| --- | --- | --- | --- |
| CCCCCCCCC=CCCCCCCCC(=O)NCCOC(=O)CC(C(=O)O)S(=O)(=O)O (stereo not given) | inactive |  |  |
| COc1cc2c(cc1O)CCN[C@]21CS[C@@H]2c3c(OC(C)=O)c(C)c4c(c3[C@H](COC1=O)N1[C@@H]2[C@H]2c3c(cc(C)c(OC)c3O)C[C@@H]([C@@H]1O)N2C)OCO4 |  | -93.9% [at 11.4 µM] |  |
| CO[C@H](C(=O)[C@@H](O)[C@@H](C)O)C1Cc2cc3cc(O[C@H]4C[C@@H](O[C@H]5C[C@@H](O)[C@H](O)[C@@H](C)O5)[C@@H](O)[C@@H](C)O4)c(C)c(O)c3c(O)c2C(=O)[C@H]1O[C@H]1C[C@@H](O[C@H]2C[C@@H](O[C@H]3C[C@](C)(O)[C@H](O)[C@@H](C)O3)[C@H](O)[C@@H](C)O2)[C@H](O)[C@@H](C)O1 (stereo not given in full) |  |  | 3.55 µM (active) |
| CC(=O)OC1CC(OC2C(O)CC(OC3C(O)CC(OC4CCC5(C)C(CCC6C5CCC5(C)C(C7=CC(=O)OC7)CCC65O)C4)OC3C)OC2C)OC(C)C1O (stereo not given) |  | -96.2% |  |
| Cc1cc(-c2ccc(N=Nc3ccc4c(S(=O)(=O)O)cc(S(=O)(=O)O)c(N)c4c3O)c(C)c2)ccc1N=Nc1ccc2c(S(=O)(=O)O)cc(S(=O)(=O)O)c(N)c2c1O | inactive |  |  |
| CC1(S(=O)(=O)O)CC(=O)c2ccccc2C1=O (stereo not given) |  | -1.48% |  |
| Nc1nc(NC2CC2)c2ncn([C@H]3C=C[C@@H](CO)C3)c2n1 | inactive |  |  |
| CCc1cc2c(cc1CC)CC(NC[C@H](O)c1ccc(O)c3[nH]c(=O)ccc13)C2 | inactive |  |  |
| COc1ccc2c(c1)OC(C)(C)C(c1ccccc1)C2c1ccc(OCCN2CCCC2)cc1 (stereo not given) |  | -33.1% |  |
| C[C@H]1O[C@@H](O[C@H]2[C@@H](O)C[C@H](O[C@H]3[C@@H](O)C[C@H](O[C@H]4CC[C@@]5(C)[C@H](CC[C@@H]6[C@@H]5C[C@@H](O)[C@]5(C)[C@@H](C7=CC(=O)OC7)CC[C@]65O)C4)O[C@@H]3C)O[C@@H]2C)C[C@H](O)[C@@H]1O |  | -97.5% |  |
| CO[C@H]1C[C@@H]2CC[C@@H](C)[C@@](O)(O2)C(=O)C(=O)N2CCCC[C@H]2C(=O)O[C@H]([C@@H](C)C[C@@H]2CC[C@@H](O)[C@H](OC)C2)CC(=O)[C@H](C)/C=C(\C)[C@@H](O)[C@@H](OC)C(=O)[C@H](C)C[C@H](C)/C=C/C=C/C=C/1C | inactive |  |  |
| C(=C\c1ccncc1)/c1ccccc1 |  | 0.959% [at 114 µM] |  |

Assay: Primary qHTS for Huh7 cytotoxicity: counterscreen for inhibitors of MERS-S pseudotyped particle cell entry (AID 1479147)
Details: cell viability read-out; series mostly up to 57.1 µM; activity change, negative = cytotoxicity: at the top concentration

| SMILES | outcome | activity change, negative = cytotoxicity | Potency |
| --- | --- | --- | --- |
| CO[C@H]1C[C@H](O[C@@H]2[C@H](C)O[C@H](O[C@@H]3/C(C)=C/C[C@@H]4C[C@@H](C[C@]5(C=C[C@H](C)[C@@H](C6CCCCC6)O5)O4)OC(=O)[C@@H]4C=C(C)C(O)[C@H]5OC/C(=C\C=C\[C@@H]3C)[C@]54O)C[C@@H]2OC)O[C@@H](C)[C@@H]1O (stereo not given in full) | inactive |  |  |
| CCCCC(O)c1ccccc1 (stereo not given) |  | 3.99% |  |
| Cc1ccc(C(=O)OCc2ccc([C@@H](CN)C(=O)Nc3ccc4cnccc4c3)cc2)c(C)c1 |  | -11% [at 26.4 µM] |  |
| OCCOc1ccc(/C(=C(/CCCl)c2ccccc2)c2ccccc2)cc1 | inactive |  |  |
| CNCc1cc(-c2ccccc2F)n(S(=O)(=O)c2cccnc2)c1 | inactive |  |  |
| C[C@H]1[C@H](OC(=O)CCC(=O)O)O[C@@H]2O[C@@]3(C)CC[C@H]4[C@H](C)CC[C@@H]1[C@@]24OO3 |  | -10% |  |
| CC[C@H](C)[C@@H]([C@@H](CC(=O)N1CCC[C@H]1[C@H](OC)[C@@H](C)C(=O)NCCc1ccccc1)OC)N(C)C(=O)[C@@H](NC(=O)[C@H](C(C)C)N(C)C)C(C)C |  | -16.8% |  |
| CN(C)C(=O)c1cc2cnc(Nc3ccc(N4CCNCC4)cn3)nc2n1C1CCCC1 |  | -1.06% [at 26.4 µM] |  |
| CCCCCOc1ccc(-c2ccc(-c3ccc(C(=O)NC4CC(O)C(O)NC(=O)C5C(O)C(C)CN5C(=O)C(C(C)O)NC(=O)C(C(O)C(O)c5ccc(O)cc5)NC(=O)C5CC(O)CN5C(=O)C(C(C)O)NC4=O)cc3)cc2)cc1 (stereo not drawn) ({pTerphenylCO(4''-OnC5H11)}-[ξOrn(4,5-diOH)]T[Hyp][ξhTyr(βξ-OH,γξ-OH)]T[ξPro(3ξ-OH,4ξ-Me)]; lactam 1-C; configuration not given here) |  | -19.6% [at 26.4 µM] |  |
| OCCN1CCN(CC/C=C2/c3ccccc3Sc3ccc(Cl)cc32)CC1 |  |  | 22.4 µM (active) |
| CNC(C)C(O)c1ccccc1 (stereo not given) |  | 2.25% |  |
| O=P(O)(O)OC(CO)CO | inactive |  |  |
| CC[C@]12C=CCN3CC[C@@]4(c5cc([C@@]6(C(=O)OC)CC7C[C@@H](C(C)(F)F)CN(Cc8c6[nH]c6ccccc86)C7)c(OC)cc5N(C)[C@H]4[C@@](O)(C(=O)OC)[C@@H]1OC(C)=O)[C@@H]32 (stereo not given in full) |  | -29.2% |  |
| O=C(NC1CCN(CCCCC2(C(=O)NCC(F)(F)F)c3ccccc3-c3ccccc32)CC1)c1ccccc1-c1ccc(C(F)(F)F)cc1 |  |  | 31.6 µM (active) |
| Cc1c(N)nc(C(CC(N)=O)NCC(N)C(N)=O)nc1C(=O)NC(C(=O)NC(C)C(O)C(C)C(=O)NC(C(=O)NCCc1nc(-c2nc(C(=O)NCCCN[C@@H](C)c3ccccc3)cs2)cs1)C(C)O)C(O[C@@H]1O[C@@H](CO)[C@@H](O)[C@H](O)[C@@H]1O[C@H]1O[C@H](CO)[C@@H](O)[C@H](OC(N)=O)[C@@H]1O)c1cnc[nH]1 (stereo not given in full) |  | -4.29% |  |
| COC(=O)[C@@H](N)CS | inactive |  |  |
| CCOc1nc2cccc(C(=O)OC(C)OC(=O)OC3CCCCC3)c2n1Cc1ccc(-c2ccccc2-c2nn[nH]n2)cc1 (stereo not given) |  | -17.2% |  |
| C[C@@]12CCCCC[C@@H](Cc3ccc(O)cc31)[C@H]2N |  | -8.64% |  |
| O=[N+]([O-])c1ccc(Oc2ccc(N=C=S)cc2)cc1 |  | -30.5% |  |
| NCCS[As](SCCN)c1ccc(Nc2nc(N)nc(N)n2)cc1 |  | 1.9% |  |
| CCCOc1ccc2nc(NC(=O)OC)sc2c1 |  | -33.4% |  |
| C[C@@H](c1nc(-c2ccc(C#N)cc2)cs1)[C@](O)(Cn1cncn1)c1cc(F)ccc1F |  | -14.3% |  |
| COc1cc(CNC(=O)CCCC/C=C/C(C)C)ccc1O |  | 1.26% |  |
| C=CC(=O)N1CCCC(n2nc(-c3ccc(Oc4ccccc4)cc3)c3c(N)ncnc32)C1 (stereo not given) |  | 0.939% |  |
| COc1ccc2c(=O)c(C)c(-c3ccccc3)oc2c1CN(C)C | inactive |  |  |
| CC(=O)O[C@H]1C[C@@H]2CC[C@@H]3[C@H](CC[C@@]4(C)[C@H]3C[C@H](N3CC[N+](C)(C)CC3)[C@@H]4OC(C)=O)[C@@]2(C)C[C@@H]1N1CC[N+](C)(C)CC1 |  | 0.747% |  |
| S=C1SCN(Cc2ccccc2)CN1Cc1ccccc1 |  |  | 35.5 µM (active) |
| CCN(CC)C(=O)[C@]1(c2ccccc2)C[C@H]1CN |  | 0.93% |  |
